In PubChem BioAssay (Tox21):
Results filed as inconclusive are left out. Where a call stands in place of a potency, no number is given. Unmarked numbers belong to inactive results. Activity calls are given as the source filed them. Unless noted, calls follow the shape of the dose curve; as a rule, active = well fitted cell-killing curve with a large enough effect in the repeat runs; inconclusive = weak or mixed curves, or effect the other way; inactive = no such curve, though single readings can be large or run the other way.

Molecular target: Glucocorticoid receptor (Homo sapiens) (UniProt P04150)
Experiment: qHTS assay to identify small molecule antagonists of the glucocorticoid receptor (GR) signaling pathway (AID 720692; active = well fitted inhibition curve with a large enough effect in the signal ratio in the repeat runs, not every such curve was filed as active; the % refers to the signal ratio)
Conditions: GR-bla HeLa, beta-lactamase FRET ratio, dexamethasone-stimulated, 18 h; series mostly up to 58.5 µM; activity change, negative = inhibition: at the top concentration
How it was run: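 GRE-bla HeLa line, dex-stimulated (5 nM final). Compound exposure 18 h, 37 C. Beta-lactamase FRET read after 2 h RT substrate.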

Glucocorticoid receptor (Homo sapiens), sequence (P04150 whole entry, looked up): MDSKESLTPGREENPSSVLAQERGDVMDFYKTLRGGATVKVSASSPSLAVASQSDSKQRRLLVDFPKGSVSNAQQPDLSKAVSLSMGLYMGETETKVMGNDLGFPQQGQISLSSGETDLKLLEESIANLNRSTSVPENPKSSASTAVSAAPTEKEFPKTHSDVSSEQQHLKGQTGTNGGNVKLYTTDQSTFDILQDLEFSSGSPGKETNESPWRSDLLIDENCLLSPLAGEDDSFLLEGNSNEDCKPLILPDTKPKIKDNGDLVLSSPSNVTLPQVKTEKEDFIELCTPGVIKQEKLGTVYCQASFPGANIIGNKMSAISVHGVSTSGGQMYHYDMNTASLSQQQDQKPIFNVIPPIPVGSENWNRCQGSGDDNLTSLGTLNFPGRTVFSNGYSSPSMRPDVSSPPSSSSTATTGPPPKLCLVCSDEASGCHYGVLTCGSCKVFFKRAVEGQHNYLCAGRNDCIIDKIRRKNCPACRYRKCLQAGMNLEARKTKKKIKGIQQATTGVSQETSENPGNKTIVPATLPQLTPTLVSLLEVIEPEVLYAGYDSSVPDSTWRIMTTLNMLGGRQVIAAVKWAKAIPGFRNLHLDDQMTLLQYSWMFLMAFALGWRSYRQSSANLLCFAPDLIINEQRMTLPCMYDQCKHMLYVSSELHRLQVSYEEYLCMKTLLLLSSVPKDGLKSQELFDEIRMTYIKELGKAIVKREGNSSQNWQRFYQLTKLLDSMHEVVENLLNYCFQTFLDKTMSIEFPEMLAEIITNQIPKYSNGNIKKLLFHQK

Row | Compound | Potency | activity change, negative = inhibition
1 | CC(C)(C)NC[C@H](O)COc1nsnc1N1CCOCC1 | inactive | –
2 | CC(C)=CCC/C(C)=C/C=O | inactive | –
3 | C1CCCNCC1 | – | -0.418%
4 | COc1c2ccoc2cc2oc(=O)ccc12 | inactive | –
5 | CC(=O)Nc1ccc(CC(=O)O)cc1 | inactive | –
6 | CCCCCCC(=O)O | inactive | –
7 | Cc1ccccc1C=O | inactive | –
8 | Cc1cc(CC(=O)O)n(C)c1C(=O)c1ccc(Cl)cc1 | inactive | –
9 | C[Si](C)(C)N[Si](C)(C)C | inactive | –
10 | Clc1cccc(Cl)c1NC1=NCCN1 | inactive | –
11 | O=C(O)C1=NN(c2ccc(S(=O)(=O)O)cc2)C(=O)C1 | inactive | –
12 | C=C(CC(=O)O)C(=O)O | inactive | –
13 | Cc1ccccc1Cl | inactive | –
14 | CCCCCCCCCCCCCC(=O)O | – | -2.84%
15 | O=C1CCCCCCCCCCC1 | inactive | –
16 | COCN(COC)c1nc(N(COC)COC)nc(N(COC)COC)n1 | inactive | –
17 | C[n+]1ccn(CCO)c1 | – | -3.91%
18 | NC(N)=S | inactive | –
19 | CCCCCCCCC(=O)O | inactive | –
20 | OC1CCCCC1 | inactive | –
21 | Cc1ccc(C(C)C)cc1 | inactive | –
22 | CC(=O)CC(=O)N(C)C | inactive | –
23 | Cc1cc(C)c(O)c(C)c1 | inactive | –
24 | CC(C)c1ccc(C(C)C)cc1 | inactive | –
25 | Oc1ccc(Cc2ccccc2O)cc1 | inactive | –
26 | OCC(O)CS (stereo not given) | – | -4.48% [at 78.9 µM]
27 | Cc1ccncc1 | inactive | –

Test system: not listed separately
Experiment: qHTS assay to identify small molecule antagonists of the glucocorticoid receptor (GR) signaling pathway - cell viability counter screen (AID 720693); also: nearly all actives have a fitted effect of over 55% in size
Conditions: GR-bla HeLa viability, CellTiter-Glo luminescence, 18 h, with 5 nM dexamethasone present; series mostly up to 58.5 µM; viability change, negative = cytotoxic: at the top concentration

Row | Compound | Potency | viability change, negative = cytotoxic
28 | CC(C)(C)NC[C@H](O)COc1nsnc1N1CCOCC1 | inactive | –
29 | Cc1ccc([N+](=O)[O-])cc1N | – | -5.74%
30 | CC(C)=CCC/C(C)=C/C=O | inactive | –
31 | O=C(NCC1CCCCN1)c1cc(OCC(F)(F)F)ccc1OCC(F)(F)F (stereo not given) | inactive | –
32 | CC1(C)[C@@H](O[C@H]2O[C@H](C(=O)O)[C@@H](O)[C@H](O)[C@H]2O[C@@H]2O[C@H](C(=O)O)[C@@H](O)[C@H](O)[C@H]2O)CC[C@]2(C)[C@H]3C(=O)C=C4[C@@H]5C[C@@](C)(C(=O)O)CC[C@]5(C)CC[C@@]4(C)[C@]3(C)CC[C@@H]12 | inactive | –
33 | C1CCCNCC1 | inactive | –
34 | COc1c2ccoc2cc2oc(=O)ccc12 | inactive | –
35 | CC(=O)Nc1ccc(CC(=O)O)cc1 | inactive | –
36 | CCCCCCC(=O)O | inactive | –
37 | CC(=O)OC(C)(C)C1CC=C(C)CC1 (stereo not given) | inactive | –
38 | Cc1ccccc1C=O | inactive | –
39 | NC(=O)NC(N)=O | inactive | –
40 | Cc1cc(CC(=O)O)n(C)c1C(=O)c1ccc(Cl)cc1 | inactive | –
41 | C[Si](C)(C)N[Si](C)(C)C | inactive | –
42 | COc1ccc2cc3[n+](cc2c1OC)CCc1cc2c(cc1-3)OCO2 | – | -5.82%
43 | Nc1nc(N)c2nc(-c3ccccc3)c(N)nc2n1 | inactive | –
44 | Clc1cccc(Cl)c1NC1=NCCN1 | inactive | –
45 | O=C(O)C1=NN(c2ccc(S(=O)(=O)O)cc2)C(=O)C1 | inactive | –
46 | N[C@@H](Cc1cc(I)c(Oc2ccc(O)c(I)c2)c(I)c1)C(=O)O | inactive | –

Row | Compound | Potency | viability change, negative = cytotoxic
47 | C=C(CC(=O)O)C(=O)O | inactive | –
48 | Cc1ccccc1Cl | inactive | –
49 | CCCCCCCCCCCCCC(=O)O | inactive | –
50 | O=C1CCCCCCCCCCC1 | inactive | –
51 | COCN(COC)c1nc(N(COC)COC)nc(N(COC)COC)n1 | inactive | –
52 | Cc1nnc(NS(=O)(=O)c2ccc(N)cc2)s1 | inactive | –
53 | C[n+]1ccn(CCO)c1 | inactive | –
54 | NC(N)=S | inactive | –
55 | CCCCCCCCC(=O)O | inactive | –
56 | OC1CCCCC1 | inactive | –
57 | Cc1ccc(C(C)C)cc1 | inactive | –
58 | CCn1cc(C(=O)O)c(=O)c2cc3c(cc21)OCO3 | inactive | –
59 | CC(=O)CC(=O)N(C)C | inactive | –
60 | CCCCC(CC)COC(=O)c1ccc(C(=O)OCC(CC)CCCC)cc1 (stereo not given) | inactive | –
61 | Cc1cc(C)c(O)c(C)c1 | inactive | –
62 | CC(C)c1ccc(C(C)C)cc1 | inactive | –
63 | Oc1ccc(Cc2ccccc2O)cc1 | inactive | –
64 | OCC(O)CS (stereo not given) | inactive | –
65 | Cc1ccncc1 | inactive | –
